PubChem BioAssay
The source made the active and inactive calls.

Assays:
Albumin (Bos taurus) = Albumin (Bos taurus) (UniProt P02769); test: compounds binding labelled BSA control protein – biochemical, small-molecule microarray, Alexa647 label, 635/667 nm fluorescence, artefact control for SMM control protein annotation, profiling panel (AID 1118); conditions: BSA-A647 binding, fluorescence 635 nm, higher = more signal;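 also: score merges 667 nm emission intensity and signal-to-noise per printed compound spot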
Sequence of Albumin (Bos taurus) (P02769 whole entry, looked up): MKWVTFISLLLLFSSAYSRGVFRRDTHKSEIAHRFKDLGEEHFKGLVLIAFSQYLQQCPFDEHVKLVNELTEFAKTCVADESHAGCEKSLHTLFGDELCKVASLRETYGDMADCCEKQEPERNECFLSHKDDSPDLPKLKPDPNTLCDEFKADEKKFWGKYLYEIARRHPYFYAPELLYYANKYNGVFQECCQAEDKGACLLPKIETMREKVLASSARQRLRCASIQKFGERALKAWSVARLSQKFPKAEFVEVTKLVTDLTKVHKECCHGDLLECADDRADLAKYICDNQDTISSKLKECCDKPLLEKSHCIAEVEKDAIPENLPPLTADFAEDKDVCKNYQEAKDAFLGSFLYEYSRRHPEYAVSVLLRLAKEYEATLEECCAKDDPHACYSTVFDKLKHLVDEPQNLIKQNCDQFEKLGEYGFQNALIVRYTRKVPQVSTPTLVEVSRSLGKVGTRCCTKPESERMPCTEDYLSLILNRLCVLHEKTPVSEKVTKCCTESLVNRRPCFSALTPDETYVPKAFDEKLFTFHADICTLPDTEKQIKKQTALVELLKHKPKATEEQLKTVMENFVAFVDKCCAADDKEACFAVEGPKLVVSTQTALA

[1] = probe aXIP binding to arrayed compounds – biochemical, NeuroSMM set, 635/667 nm fluorescence, primary screen (AID 1119); conditions: small-molecule microarray, higher = more signal, called active from +8 up or from −8 down;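 also: probe is the protein aXip251-270 applied at 1 µg/mL to compound-printed slides; binding of probe to printed compounds measured as 667 nm fluorescence plus signal to noise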
[2] = probe aNOTCH3 binding on compound microarray – biochemical, small-molecule microarray, 635/667 nm fluorescence, primary screen (AID 1120); conditions: higher = more signal;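 also: probe is a biotin-tagged antibody raised against NOTCH3 rather than NOTCH3 protein; score merges spot fluorescence near 667 nm with spot signal to noise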
[3] = probe aNOTCH2 binding on compound microarray – biochemical, small-molecule microarray, 635/667 nm fluorescence, primary screen (AID 1121); conditions: higher = more signal;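 also: score merges feature fluorescence read at 667 nm with its signal to noise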
[4] = target: Carbonic anhydrase 2 (Homo sapiens) (UniProt P00918); test: compounds binding carbonic anhydrase 2 – biochemical, small-molecule microarray, Alexa647-labelled CAII, profiling panel (AID 1122); conditions: CAII-A647 binding fluorescence, higher = more signal
[5] = COS7 lysate on small-molecule microarray, probe aHis, 635 nm (AID 1123); conditions: COS7 cell lysate, fluorescence, higher = more signal;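 also: z-score combines 667nm fluorescence intensity with signal-to-noise per printed compound spot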
[6] = probe aLAP1 signal on lysate-treated microarray – cell lysate, small-molecule microarray, COS7 lysate, primary screen (AID 1124); conditions: probe aLAP1, fluorescence, higher = more signal;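 also: lysate comes from COS7 cells expressing LAP1 and is applied at 0.3 µg/mL; score merges spot fluorescence near 667 nm with signal-to-noise over triplicate slides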
Sam68 (KHDRBS1) = test: compounds binding KHDRBS1 protein – biochemical, small-molecule microarray, 635 nm fluorescence, primary screen (AID 1125); conditions: higher = more signal;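 also: score merges 667 nm channel intensity with signal to noise over triplicate slides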
[7] = system: Chordin-like protein 2 (CHRDL2); test: compounds binding chordin-like 2 – biochemical, small-molecule microarray, 635 nm fluorescence, primary screen (AID 1126); conditions: fluorescence 635 nm, higher = more signal;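 also: printed compound slides probed with Chrdl2 protein at 4 µg/mL for 1 h at 4 C; score merges 667 nm emission intensity with signal to noise over three replicate slides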
[8] = target: Concanavalin-A (Canavalia ensiformis) (UniProt P02866); test: compounds binding concanavalin A lectin – biochemical, small-molecule microarray, Alexa647 label, 635 nm, artefact control for SMM control protein annotation, primary screen (AID 1127); conditions: ConA-A647 binding fluorescence, higher = more signal;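 also: z combines 667 nm emission intensity with signal-to-noise across three replicate slides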
Sequence of Concanavalin-A (Canavalia ensiformis) (P02866 whole entry, looked up): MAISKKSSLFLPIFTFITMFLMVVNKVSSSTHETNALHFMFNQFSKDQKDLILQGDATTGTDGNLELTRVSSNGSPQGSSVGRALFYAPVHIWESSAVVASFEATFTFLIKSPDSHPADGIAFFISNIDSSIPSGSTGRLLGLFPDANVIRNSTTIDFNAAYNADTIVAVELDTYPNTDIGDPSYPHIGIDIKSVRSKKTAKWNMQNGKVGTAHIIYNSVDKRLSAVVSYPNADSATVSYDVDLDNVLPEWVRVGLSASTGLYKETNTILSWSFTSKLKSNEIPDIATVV

[9] = compounds binding Alexa647 anti-His antibody – biochemical, small-molecule microarray, 635 nm fluorescence, artefact control for SMM control protein annotation, primary screen (AID 1128); conditions: higher = more signal;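 also: score merges feature fluorescence with signal-to-noise for each printed compound spot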
[10] = system: Human papillomavirus type 1a E7 protein (residues 1-88); test: HPV1a E7 small-molecule binders, primary screen, biochemical, small-molecule microarray, residues 1-88, 635 nm (AID 1129); conditions: small-molecule microarray binding, fluorescence 635 nm; higher = more signal
[11] = target: Focal adhesion kinase 1 (Homo sapiens) (UniProt Q05397); test: PTK2 protein binding on printed compound slides – biochemical, small-molecule microarray, 635/667 nm fluorescence, BSA, DTT, primary screen (AID 1130); conditions: 635 nm fluorescence, higher = more signal;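 also: composite of spot emission at 667 nm and signal to noise over triplicate slides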
Sequence of Focal adhesion kinase 1 (Homo sapiens) (Q05397 whole entry, looked up): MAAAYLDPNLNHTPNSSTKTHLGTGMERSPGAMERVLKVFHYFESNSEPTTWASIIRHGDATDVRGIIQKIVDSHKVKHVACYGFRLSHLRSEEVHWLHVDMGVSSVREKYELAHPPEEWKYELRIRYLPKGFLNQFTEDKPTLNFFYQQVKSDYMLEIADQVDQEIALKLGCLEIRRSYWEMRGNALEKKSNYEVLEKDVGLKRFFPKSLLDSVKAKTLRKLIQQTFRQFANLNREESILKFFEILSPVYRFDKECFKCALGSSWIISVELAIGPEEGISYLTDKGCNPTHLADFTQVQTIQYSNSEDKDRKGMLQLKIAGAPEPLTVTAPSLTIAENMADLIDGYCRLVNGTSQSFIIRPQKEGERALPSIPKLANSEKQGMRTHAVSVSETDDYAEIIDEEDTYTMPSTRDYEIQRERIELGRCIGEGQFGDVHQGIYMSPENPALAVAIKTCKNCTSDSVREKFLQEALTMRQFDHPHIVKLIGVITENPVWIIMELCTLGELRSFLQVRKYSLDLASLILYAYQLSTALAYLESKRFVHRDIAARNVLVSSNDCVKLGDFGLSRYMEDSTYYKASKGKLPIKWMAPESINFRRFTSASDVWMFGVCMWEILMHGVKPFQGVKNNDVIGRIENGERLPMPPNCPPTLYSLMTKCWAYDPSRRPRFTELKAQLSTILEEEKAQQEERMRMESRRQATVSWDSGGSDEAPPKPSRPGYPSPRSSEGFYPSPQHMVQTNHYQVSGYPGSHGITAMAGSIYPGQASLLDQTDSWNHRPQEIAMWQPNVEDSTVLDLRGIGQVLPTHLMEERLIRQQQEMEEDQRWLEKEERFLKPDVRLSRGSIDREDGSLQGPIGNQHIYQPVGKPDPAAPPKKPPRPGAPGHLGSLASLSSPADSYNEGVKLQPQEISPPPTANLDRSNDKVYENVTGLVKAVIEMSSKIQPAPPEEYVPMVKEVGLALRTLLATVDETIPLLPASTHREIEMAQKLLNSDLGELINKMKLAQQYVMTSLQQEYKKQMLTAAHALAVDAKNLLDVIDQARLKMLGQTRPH

[12] = system: Fibrinogen (Alexa647-labelled); test: Alexa647-fibrinogen binding to printed small molecules – biochemical, small-molecule microarray, 635/667 nm fluorescence, artefact control for SMM control-protein annotation, profiling panel (AID 1131); conditions: fibrinogen-A647 binding fluorescence, higher = more signal;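 also: z-score merges 667 nm fluorescence with per-spot signal-to-noise over triplicate slides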
[13] = target: Follistatin (Homo sapiens) (UniProt P19883); test: FST protein binding to printed compounds – biochemical, small-molecule microarray, 635/667 nm fluorescence, primary screen (AID 1132); conditions: 635 nm fluorescence, higher = more signal
Sequence of Follistatin (Homo sapiens) (P19883 whole entry, looked up): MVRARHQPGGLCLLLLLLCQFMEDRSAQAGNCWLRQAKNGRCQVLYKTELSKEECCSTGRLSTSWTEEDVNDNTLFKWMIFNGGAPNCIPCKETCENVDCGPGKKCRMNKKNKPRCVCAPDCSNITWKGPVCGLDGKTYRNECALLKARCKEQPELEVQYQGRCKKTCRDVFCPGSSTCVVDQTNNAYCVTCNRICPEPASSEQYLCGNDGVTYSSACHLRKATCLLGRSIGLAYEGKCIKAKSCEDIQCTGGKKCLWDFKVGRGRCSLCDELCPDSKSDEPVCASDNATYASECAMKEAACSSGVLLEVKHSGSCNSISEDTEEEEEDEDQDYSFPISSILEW

[14] = target: Fibroblast growth factor 2 (Homo sapiens) (UniProt P09038); test: basic fibroblast growth factor binding to printed compounds – biochemical, small-molecule microarray, 635/667 nm fluorescence, primary screen (AID 1133); conditions: FGF2, fluorescence 635/667, higher = more signal
Sequence of Fibroblast growth factor 2 (Homo sapiens) (P09038 whole entry, looked up): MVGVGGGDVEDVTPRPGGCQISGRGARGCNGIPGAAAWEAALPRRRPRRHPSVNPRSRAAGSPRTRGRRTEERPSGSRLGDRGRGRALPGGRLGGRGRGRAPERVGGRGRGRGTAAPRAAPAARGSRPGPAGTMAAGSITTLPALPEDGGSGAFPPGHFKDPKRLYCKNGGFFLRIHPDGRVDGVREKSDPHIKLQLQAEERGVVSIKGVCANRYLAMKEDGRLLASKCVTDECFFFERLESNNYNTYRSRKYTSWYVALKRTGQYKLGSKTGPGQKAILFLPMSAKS

[15] = JC-1 mitochondrial potential readout, lung cancer cells – cell-based, A549, JC-1 fluorescence, basal, 24 h, 100 nL, profiling panel (AID 1138); conditions: higher = more signal;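 also: A549 lung adenocarcinoma cells under basal conditions with no added stimulus; test concentration not given here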
Lefty1 = Lefty1 protein binding to printed compounds – biochemical, small-molecule microarray, 635/667 nm fluorescence, primary screen (AID 1139); conditions: fluorescence 635/667, higher = more signal
[16] = system: wheat germ agglutinin (Triticum aestivum), Alexa647-labelled; test: Alexa647-WGA lectin binding to printed small molecules – biochemical, small-molecule microarray, 635/667 nm fluorescence, artefact control for SMM control-protein annotation, profiling panel (AID 1140); conditions: WGA-A647 binding, 635 nm fluorescence, higher = more signal;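 also: score merges 667 nm feature emission with signal to noise over triplicate slides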
[17] = target: Luciferin 4-monooxygenase (Photinus pyralis) (UniProt P08659); test: inhibition of purified Photinus pyralis luciferase – biochemical, luminescence, purified enzyme, 2006 set, primary screen (AID 1141); conditions: purified firefly luciferase, SteadyGlo luminescence, 30 min; higher = more signal, called active from +8 up or from −8 down;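 also: cell-free assay with purified firefly luciferase at 100 ng per well in PBS; test concentration not given here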
Sequence of Luciferin 4-monooxygenase (Photinus pyralis) (P08659 whole entry, looked up): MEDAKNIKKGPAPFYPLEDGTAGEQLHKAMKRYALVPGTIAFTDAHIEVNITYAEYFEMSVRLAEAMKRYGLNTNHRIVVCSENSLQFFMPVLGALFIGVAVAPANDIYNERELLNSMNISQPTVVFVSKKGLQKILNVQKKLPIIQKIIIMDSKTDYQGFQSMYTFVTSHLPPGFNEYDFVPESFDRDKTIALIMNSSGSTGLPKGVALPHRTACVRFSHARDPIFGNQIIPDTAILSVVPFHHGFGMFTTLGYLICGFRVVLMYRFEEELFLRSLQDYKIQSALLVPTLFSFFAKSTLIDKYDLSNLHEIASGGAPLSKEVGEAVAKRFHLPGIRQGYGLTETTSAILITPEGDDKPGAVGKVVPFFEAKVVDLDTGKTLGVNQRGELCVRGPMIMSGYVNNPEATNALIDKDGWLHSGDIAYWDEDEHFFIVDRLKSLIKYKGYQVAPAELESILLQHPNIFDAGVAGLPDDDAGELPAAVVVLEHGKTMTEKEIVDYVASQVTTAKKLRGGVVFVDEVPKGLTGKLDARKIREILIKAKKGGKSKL

| Structure (SMILES) | composite z-score (Albumin (Bos taurus)) | composite Z-score [1] | composite z-score [2] | composite z-score [3] | composite z-score [4] | composite z-score [5] | composite z-score [6] | composite z-score (Sam68 (KHDRBS1)) | composite z-score [7] | composite z-score [8] | composite z-score [9] | composite z-score [10] | composite z-score [11] | composite z-score [12] | composite z-score [13] | composite z-score [14] | z-score [15] | composite z-score (Lefty1) | composite z-score [16] | z-score [17] |
| --- | --- | --- | --- | --- | --- | --- | --- | --- | --- | --- | --- | --- | --- | --- | --- | --- | --- | --- | --- | --- |
| COc1ccc(O[C@@H]2[C@H](O)CO[C@@H]2C=Cc2ccccc2)cc1 | -0.0176 | 0.0831 (inactive) | -0.0343 | -0.115 | -0.053 | -0.39 | 0.0909 | 0.0255 | 0.211 | 0.37 | -0.198 | -0.222 | 0.166 | -0.223 | 0.409 | 0.758 | -0.464 | 0.397 | -0.124 | -0.451 (inactive) |
| CC(C)=NOC[C@@H](C)[C@H](OCc1ccccc1)C(C)C | -0.0998 | 0.317 (inactive) | -0.165 | -0.206 | -0.389 | -0.616 | -0.228 | -1.61 | 0.0109 | -0.0651 | 0.164 | -1.56 | -0.15 | -0.22 | -0.476 | -0.229 | -0.375 | -0.458 | -0.351 | -1.4 (inactive) |
| COc1ccc(COC(=O)NN=C2C[C@@H](O)[C@@H](O)[C@@H]3[C@@H]4C(=O)N(c5cccc(Oc6ccccc6)c5)C(=O)[C@@H]4CC[C@@H]23)cc1 | 0.267 | 0.807 (inactive) | 0.123 | -0.149 | 0.0806 | 0.303 | -0.116 | -0.456 | -0.424 | -0.337 | 0.177 | -0.181 | -0.0032 | 0.238 | -0.823 | -0.415 | -0.201 | -0.282 | 0.485 | 0.891 (inactive) |
| CO[C@H](C1CCCCC1)[C@H](C)C=CCC(=O)OCCCc1ccccc1 | -0.553 | 0.349 (inactive) | -0.125 | -0.0751 | -0.3 | -0.856 | -0.133 | -0.53 | 0.562 | -0.394 | 3.29 | -1.15 | 0.114 | -0.938 | 0.351 | 0.541 | -0.00988 | 0.0696 | -0.464 | -1.02 (inactive) |
| CCOC(=O)[C@H](CC(C)C)NC(=O)CCC1CC(OC(=O)NCCc2ccc(F)cc2)CC2(CCCC(COC(=O)NCC3CCCCC3)O2)O1 (stereo not given in full) | 0.424 | 0.2 (inactive) | 0.119 | -0.203 | 0.255 | 2.11 | 0.0165 | 0.986 | 0.618 | 1.07 | 0.183 | 0.579 | -0.124 | 0.623 | 0.51 | 0.631 | -0.506 | 0.803 | 0.676 | 0.997 (inactive) |
| CON=CC[C@@H]1C=C[C@H](OC(C)=O)[C@@H](COC(C)=O)O1 | -0.714 | 1.33 (inactive) | 0.287 | 0.0007 | 0.397 | 0.043 | 0.18 | -0.0499 | 0.679 | -0.32 | 0.0374 | -0.534 | 0.538 | -0.146 | 0.606 | 0.495 | 0.296 | 0.596 | 0.0389 | 0.218 (inactive) |
| CC(CCN1CCCCc2nc(C)c(C)cc21)=NO[C@@H](C)c1cn([C@H](CO)Cc2ccccc2)nn1 | 0.779 | 0.364 (inactive) | 0.0833 | -0.14 | 0.464 | -0.01 | -0.248 | 0.719 | 0.953 | 0.249 | 1.67 | 0.285 | 0.321 | 0.624 | 0.915 | 0.545 | 0.868 | 0.828 | -0.101 | 0.175 (inactive) |
| CCOC(=O)[C@H](Cc1ccccc1)NC(=O)CCC1CC(OC(=O)NCCc2ccc(F)cc2)CC2(CCCC(COC(=O)NCC3CCCCC3)O2)O1 (stereo not given in full) | 0.505 | -0.539 (inactive) | 0.18 | -0.0294 | 0.192 | 0.822 | 0.236 | 1.3 | 0.74 | 1.07 | 0.542 | 0.816 | 0.465 | 0.656 | 0.857 | 0.238 | 0.812 | 1.21 | 0.395 | 0.356 (inactive) |
| O=C1C[C@@H](O)[C@@H](O)[C@@H]2[C@@H]3C(=O)N(Cc4ccc5c(c4)OCO5)C(=O)[C@@H]3CC[C@H]12 | 0.272 | 0.0723 (inactive) | -0.16 | -0.186 | -0.126 | -0.254 | -0.225 | 0.416 | 0.356 | 0.717 | 0.324 | 0.923 | 0.381 | 0.735 | 0.243 | 0.19 | 0.733 | 0.428 | -0.203 | -0.56 (inactive) |
| COc1ccc(O[C@H]2C=C[C@@H](c3ccccc3)O[C@@H]2CON=CC[C@@H]2C=C[C@H](OC(C)=O)[C@@H](COC(C)=O)O2)cc1 | 0.779 | 0.112 (inactive) | 0.0893 | -0.145 | -0.198 | -0.478 | 0.221 | -0.176 | 0.366 | 0.543 | 2.11 | -0.311 | 0.178 | 0.516 | 0.229 | 0.107 | 0.124 | 0.257 | 0.807 | -0.354 (inactive) |
| COC(=O)NCC=Cc1nc(CCCO)co1 | 0.782 | 0.678 (inactive) | -0.0362 | -0.153 | -0.0958 | 0.549 | 0.215 | 0.559 | 0.809 | 0.161 | 0.53 | 0.804 | -0.0457 | 0.0947 | 0.614 | 0.564 | -0.223 | 0.706 | -0.0407 | 0.604 (inactive) |
